Reference: the supplement of paper PMC6897291

System: U-2932
Assay: growth inhibition by drug alone (1 - RLU/untreated control) (fraction); higher = stronger inhibition
Settings: 177Lu-lilotomab satetraxetan 0 ug/ml
Description: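 U-2932 ABC-DLBCL cells were pretreated or not for 18 h with 1 ug/ml 177Lu-lilotomab satetraxetan (600 MBq/mg), washed and seeded (3000 cells/well) on 384-well plates pre-printed with the Selleck Cambridge Cancer Compound library. Viability was read by RealTime-Glo luminescence on days 3-6 after seeding. Effect = 1 - RLU/mean RLU of the 48 untreated no-drug control wells per plate; Bliss score = (M-E)/(1-Fa), with E the expected Bliss-additive effect.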

Q: What does the source list for `N#Cc1ccc(C(c2ccc(C#N)cc2)n2cncn2)cc1` [Letrozole]?
A: growth inhibition by drug alone (10 nM, time (day): 3): -0.0916; growth inhibition by drug alone (10 nM, time (day): 4): -0.0615; growth inhibition by drug alone (10 nM, time (day): 5): -0.0521; growth inhibition by drug alone (10 nM, time (day): 6): 0.00419; growth inhibition by drug alone (1000 nM, time (day): 3): -0.0775; growth inhibition by drug alone (1000 nM, time (day): 4): -0.0542; growth inhibition by drug alone (1000 nM, time (day): 5): -0.0553; growth inhibition by drug alone (1000 nM, time (day): 6): -0.0728

Q: With `CN1CCC(CNc2ccc3ncc(-c4cccc(OC(F)(F)F)c4)n3n2)CC1` [SGI-1776 free base] as the molecule, how does the “growth inhibition by drug alone” value (10 nM, time (day): 3) read?
A: Its value is 0.04.

Q: What about the “growth inhibition by drug alone” value (10 nM, time (day): 4) of the same molecule?
A: Its value is 0.0462.

Q: And the “growth inhibition by drug alone” value (10 nM, time (day): 5)?
A: The value was -0.0159.

Q: What about the “growth inhibition by drug alone” value (10 nM, time (day): 6) of the same molecule?
A: Its value is -0.415.

Q: What about the “growth inhibition by drug alone” value (1000 nM, time (day): 3) of the same molecule?
A: Its value is 0.131.

Q: What about the “growth inhibition by drug alone” value (1000 nM, time (day): 4) of the same molecule?
A: The value was 0.115.

Q: And the “growth inhibition by drug alone” value (1000 nM, time (day): 5)?
A: Its value is 0.0463.

Q: And the “growth inhibition by drug alone” value (1000 nM, time (day): 6)?
A: Its value is -0.00407.

Q: Which results are given for `COc1c(C)c2c(c(O)c1C/C=C(\C)CCC(=O)OCCN1CCOCC1)C(=O)OC2` [Mycophenolate mofetil (CellCept)]?
A: growth inhibition by drug alone (10 nM, time (day): 3): 0.0454; growth inhibition by drug alone (10 nM, time (day): 4): 0.0504; growth inhibition by drug alone (10 nM, time (day): 5): -0.00114; growth inhibition by drug alone (10 nM, time (day): 6): -0.00474; growth inhibition by drug alone (1000 nM, time (day): 3): 0.727; growth inhibition by drug alone (1000 nM, time (day): 4): 0.792; growth inhibition by drug alone (1000 nM, time (day): 5): 0.743; growth inhibition by drug alone (1000 nM, time (day): 6): 0.673

Q: How did the “growth inhibition by drug alone” value (10 nM, time (day): 3) turn out when `CC(=O)O[C@]1(C(C)=O)CC[C@H]2[C@@H]3C=C(C)C4=CC(=O)CC[C@]4(C)[C@H]3CC[C@@]21C` [Megestrol Acetate] was run?
A: The value was 0.119.

Q: What about the “growth inhibition by drug alone” value (10 nM, time (day): 4) of the same molecule?
A: The value was 0.0962.

Q: And the “growth inhibition by drug alone” value (10 nM, time (day): 5)?
A: The value was 0.0591.

Q: What about the “growth inhibition by drug alone” value (10 nM, time (day): 6) of the same molecule?
A: The value was 0.00317.

Q: What about the “growth inhibition by drug alone” value (1000 nM, time (day): 3) of the same molecule?
A: The value was 0.0742.

Q: And the “growth inhibition by drug alone” value (1000 nM, time (day): 4)?
A: Its value is 0.112.

Q: What about the “growth inhibition by drug alone” value (1000 nM, time (day): 5) of the same molecule?
A: The value was 0.0515.

Q: What about the “growth inhibition by drug alone” value (1000 nM, time (day): 6) of the same molecule?
A: The value was -0.0501.

Q: `CC#C[C@]1(O)CC[C@H]2[C@@H]3CCC4=CC(=O)CCC4=C3[C@@H](c3ccc(N(C)C)cc3)C[C@@]21C` [Mifepristone (Mifeprex)] was tested. Which “growth inhibition by drug alone” value (10 nM, time (day): 3) did it give?
A: Its value is -0.0691.

Q: What about the “growth inhibition by drug alone” value (10 nM, time (day): 4) of the same molecule?
A: Its value is -0.0767.

Q: What about the “growth inhibition by drug alone” value (10 nM, time (day): 5) of the same molecule?
A: Its value is -0.047.

Q: And the “growth inhibition by drug alone” value (10 nM, time (day): 6)?
A: Its value is 0.0535.

Q: And the “growth inhibition by drug alone” value (1000 nM, time (day): 3)?
A: Its value is -0.0327.

Q: What about the “growth inhibition by drug alone” value (1000 nM, time (day): 4) of the same molecule?
A: The value was -0.0148.

Q: What about the “growth inhibition by drug alone” value (1000 nM, time (day): 5) of the same molecule?
A: The value was -0.0455.

Q: What about the “growth inhibition by drug alone” value (1000 nM, time (day): 6) of the same molecule?
A: The value was 0.0917.
